The values that follow come from PubChem BioAssay (NCATS).

Structures are written as SMILES. Where “and” joins values, the source holds several entries; their conditions need not be identical. Equal values may be shown once. Inconclusive results are not listed. A number with no mark means an inactive call. The call rests on the fitted dose curve; in most records, active means well fitted activation curve with a large enough effect; inconclusive means small, poorly fitted or top-dose-only effect; inactive means no such curve, though single readings can be large or run the other way.

The test addresses Cellular tumor antigen p53 (Homo sapiens) (UniProt P04637). The test is described as follows: Primary qHTS for small molecule compounds that upregulate eGFP-tagged delta133p53alpha (in N-terminal) cells. (AID 2060322).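 Further: cells pre-induced with doxycycline then dosed without doxycycline; series mostly up to about 56 µM; 0% = DMSO vehicle and 100% = reference activator; nearly all actives have a fitted effect of over 75% in size.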 Particulars: NCI-H358 eGFP-delta133p53alpha fluorescence, 24 h; activation: active compounds read high. The gist of the method: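 NCI-H358 cells pre-induced 24 h with 10 ng/ml doxycycline for eGFP-delta133p53alpha, plated dox-free and exposed 24 h at 37C to titrated compounds. Fixed, Hoechst-stained; gated GFP peak intensity by laser scanning cytometry, normalized to DMSO (0%) and 57.5 uM 5-azacytidine (100%).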

Cellular tumor antigen p53 (Homo sapiens), sequence (P04637 whole entry, looked up): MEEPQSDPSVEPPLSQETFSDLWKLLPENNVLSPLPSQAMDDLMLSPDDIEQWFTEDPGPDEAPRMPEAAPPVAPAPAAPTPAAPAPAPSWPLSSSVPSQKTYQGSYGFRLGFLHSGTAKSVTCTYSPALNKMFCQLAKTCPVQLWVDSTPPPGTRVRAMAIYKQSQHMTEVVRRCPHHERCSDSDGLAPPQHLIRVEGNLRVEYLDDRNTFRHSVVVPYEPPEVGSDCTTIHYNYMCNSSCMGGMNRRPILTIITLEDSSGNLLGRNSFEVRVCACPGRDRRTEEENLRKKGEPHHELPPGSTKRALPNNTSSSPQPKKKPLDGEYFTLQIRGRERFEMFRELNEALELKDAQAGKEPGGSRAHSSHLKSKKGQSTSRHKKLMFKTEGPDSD

Turning to `OC[C@H]1O[C@@H](O[C@H]2[C@@H](O)[C@@](O)(CO)O[C@@H]2CO)[C@H](O)[C@@H](O)[C@@H]1O`, the activation is 0.771%.

In the case of `Cc1cccc(Nc2ccncc2S(=O)(=O)NC(=O)NC(C)C)c1`, the activation was 14.1% and -1.67%.

Regarding `CC1(C)O[C@@H]2[C@@H](CO[C@@]3(COS(N)(=O)=O)OC(C)(C)O[C@@H]23)O1`, the activation is -2.51%.

For the molecule `Cc1ccsc1/C=C/C1=NCCCN1C`, the activation is -2.51%.

Take `C=CCNC(N)=S`: the activation is -2.82%.

In the case of `CON=C(C(=O)N[C@@H]1C(=O)N2C(C(=O)O)=C(Cn3ccc(=N)n3CCO)CS[C@H]12)c1csc(N)n1`, the activation is 23.9%.

As for `Cc1ncc([N+](=O)[O-])n1C`, the activation was -0.565%.

For the molecule `CCc1nn(CCCN2CCN(c3cccc(Cl)c3)CC2)c(=O)n1CCOc1ccccc1`, the activation was -3.35%.
